PubChem BioAssay (EPA / NIEHS)
Results filed as inconclusive are left out. The source made the active and inactive calls. Rule for the calls, unless noted: active = hit-call score of the fitted dose curve at least 0.9, where 1 is the maximum; inactive = score below 0.9.

How the values were obtained:
[1] = ATG_PBREM_CIS: Attagene CIS-FACTORIAL HepG2 Assay for human Phenobarbital-responsive Enhancer Module (PBREM) (AID 2282955); details: HepG2 PBREM cis-reporter, Attagene multiplexed transcription; actives raise or lower the signal
Summary of the method: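 Cells were transfected with cis-element reporter units and treated for 24 h, after which RNA was extracted and reporter transcripts measured by RT-PCR and capillary electrophoresis.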

[2] = biological target: Paired box protein Pax-6 (Homo sapiens) (UniProt P26367); test: ATG_Pax6_CIS: Attagene CIS-FACTORIAL HepG2 Assay for human Paired Box 6 (PAX6) (AID 2282956); details: HepG2 CIS-FACTORIAL PAX6 reporter transcription, RNA readout; actives raise or lower the signal
Summary of the method: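 HepG2 cells transiently transfected with cis-promoter-driven multiplexed reporter units sensing endogenous transcription factor activity; 24 h chemical exposure. Reporter mRNA quantified by RT-PCR, 6-FAM labelling, HpaI digestion and capillary electrophoresis; bidirectional fit versus DMSO baseline.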

[3] = ATG_PXRE_CIS: Attagene CIS-FACTORIAL HepG2 Assay for human Pregnane X Receptor Element (PXRE) (AID 2282957); details: HepG2 Attagene CIS-FACTORIAL PXRE reporter, mRNA; actives raise or lower the signal
Summary of the method: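 HepG2 cells transiently transfected with cis-element-driven multiplexed reporter units; after 24 h chemical exposure, reporter mRNA measured by RT-PCR, 6-FAM labelling, HpaI digestion and capillary electrophoresis. Bidirectional fitting relative to DMSO.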

[4] = ATG_RORE_CIS: Attagene CIS-FACTORIAL HepG2 Assay for human RAR-related Orphan Receptor Element (RORE) (AID 2282959); details: HepG2 Attagene cis-factorial RORE reporter, mRNA; actives raise or lower the signal
Summary of the method: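 Endogenous factor activity at a cis response element is read as reporter transcript levels in HepG2 cells, 24 h post-dose. Transcripts are quantified by RT-PCR with capillary electrophoresis, and data fitted in both directions against DMSO.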

[5] = ATG_Sox_CIS: Attagene CIS-FACTORIAL HepG2 Assay for human SRY-box transcription factor (SOX) (AID 2282960); details: HepG2 Attagene cis-factorial SOX reporter, mRNA; actives raise or lower the signal
Summary of the method: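 Measures mRNA induction of a SOX1-associated reporter in HepG2 after 24 h dosing. Fluorescently labelled RT-PCR fragments are separated by capillary electrophoresis, and gain or loss relative to DMSO control is fitted.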

[6] = biological target: Transcription factor Sp1 (Homo sapiens) (UniProt P08047); test: ATG_Sp1_CIS: Attagene CIS-FACTORIAL HepG2 Assay for human Specificity Protein 1 (Sp1) (AID 2282961); details: HepG2 Sp1 cis-reporter transcription, actives raise or lower the signal
Summary of the method: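 Cells: HepG2, transiently transfected with cis-regulated multiplexed reporters. Exposure: 24 h. Detection: reporter transcripts amplified, fluorescently labeled, restriction-digested and sized by capillary electrophoresis. Analysis: bidirectional fit relative to DMSO.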

[7] = ATG_SREBP_CIS: Attagene CIS-FACTORIAL HepG2 Assay for human Sterol Regulatory Element Binding (SREBP) (AID 2282962); details: HepG2 Attagene cis-factorial SREBP reporter, mRNA; actives raise or lower the signal
Summary of the method: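 HepG2 cells transiently transfected with multiplexed cis-promoter reporter units sensing endogenous transcription factors; reporter mRNA measured 24 h after dosing by RT-PCR, 6-FAM labeling, HpaI digestion and capillary electrophoresis. Bidirectional fit versus DMSO.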

[8] = biological target: Signal transducer and activator of transcription 3 (Homo sapiens) (UniProt P40763); test: ATG_STAT3_CIS: Attagene CIS-FACTORIAL HepG2 Assay for human Signal Transducer and Activator of Transcription 3 (STAT3) (AID 2282963); details: HepG2, Attagene cis-factorial STAT3 reporter transcription; actives raise or lower the signal
Summary of the method: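 HepG2 cells transiently transfected with cis-element-driven multiple reporter transcription units; after 24 h chemical exposure, reporter mRNA measured by RT-PCR, 6-FAM primer-extension labelling, HpaI digestion and capillary electrophoresis. Bidirectional fitting versus DMSO baseline.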

[9] = ATG_TA_CIS: Attagene CIS-FACTORIAL HepG2 Assay for human TA Basal Promoter (AID 2282964); details: HepG2 Attagene CIS-factorial TA basal promoter reporter; actives raise or lower the signal
Summary of the method: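 Multiplexed mRNA reporter assay, HepG2, 24 h. Reporter cDNA amplified, 6-FAM primer-extended, HpaI-cut, CE-sized; DMSO = negative control and baseline.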

[10] = ATG_TAL_CIS: Attagene CIS-FACTORIAL HepG2 Assay for human TAL Basal Promoter (AID 2282966); details: HepG2 Attagene cis-factorial TAL promoter reporter; actives raise or lower the signal;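 note: background control endpoint measuring basal TAL promoter reporter mRNA not a specific factor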
Summary of the method: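 HepG2 cells transiently transfected with multiplexed cis-promoter reporter units, dosed 24 h. Reporter mRNA quantified by RT-PCR, 6-FAM labelling, HpaI digestion and capillary electrophoresis; TAL basal promoter serves as background control, fitted bidirectionally versus DMSO.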

[11] = ATG_VDRE_CIS: Attagene CIS-FACTORIAL HepG2 Assay for human Vitamin D Receptor Element (VDRE) (AID 2282968); details: HepG2 VDRE cis-reporter transcription, actives raise or lower the signal
Summary of the method: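 HepG2 cells transiently transfected with cis-element reporter units, dosed 24 h; reporter mRNA measured by RT-PCR, 6-FAM labeling, HpaI digestion and capillary electrophoresis. Activity fitted bidirectionally against DMSO baseline.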

[12] = biological target: Estrogen receptor (Homo sapiens) (UniProt P03372); test: ATG_ERa_TRANS: Attagene TRANS-FACTORIAL HepG2 Assay for human Estrogen Receptor alpha (ERa) (AID 2282970; active = hit-call score of the fitted dose curve at least 0.9, where 1 is the maximum); details: HepG2 Attagene TRANS ERa GAL4 reporter, mRNA
Summary of the method: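 HepG2 cells transiently transfected with multiplexed GAL4-UAS reporter units read out chimeric NR-Gal4 activity. After 24 h compound exposure, reporter mRNA was quantified by RT-PCR, 6-FAM labeling, HpaI digestion and capillary electrophoresis, relative to DMSO.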

[13] = biological target: X-box-binding protein 1 (Homo sapiens) (UniProt P17861); test: ATG_Xbp1_CIS: Attagene CIS-FACTORIAL HepG2 Assay for human X-box Binding Protein 1 (XBP1) (AID 2282972); details: HepG2 XBP1 cis-element reporter, Attagene multiplex; actives raise or lower the signal
Summary of the method: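 HepG2 cells transiently transfected with multiple cis-element reporter units report endogenous TF activity; 24 h exposure, then reporter mRNA measured by RT-PCR, 6-FAM labelling, HpaI digestion and capillary electrophoresis. Bidirectional fitting versus DMSO.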

[14] = ATG_TCF_b_cat_CIS: Attagene CIS-FACTORIAL HepG2 Assay for human T-Cell-Factor with beta-catenin (TCF/b-cat) (AID 2282965); details: HepG2 TCF/beta-catenin cis-reporter transcription, actives raise or lower the signal
Summary of the method: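 HepG2 cells transiently transfected with multiple cis-promoter-regulated reporter transcription units, so endogenous transcription factor activity is measured. Reporter mRNA read 24 hours after dosing by RT-PCR, fluorescent labelling and capillary electrophoresis; bidirectional fitting against DMSO.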

[15] = ATG_TGFb_CIS: Attagene CIS-FACTORIAL HepG2 Assay for human Transforming Growth Factor (TGF) (AID 2282967); details: HepG2 Attagene CIS TGFb reporter, mRNA transcription; actives raise or lower the signal
Summary of the method: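 Transcript-level reporter readout: HepG2 transfectants, 24 h exposure, RNA to cDNA, reporter-specific PCR, fluorescent primer extension, capillary sizing against ROX standards. Gain- or loss-of-signal relative to DMSO.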

[16] = biological target: Nuclear receptor subfamily 1 group I member 3 (Homo sapiens) (UniProt Q14994); test: ATG_CAR_TRANS: Attagene TRANS-FACTORIAL HepG2 Assay for human Constitutive Androstane Receptor (CAR) (AID 2282969; active = hit-call score of the fitted dose curve at least 0.9, where 1 is the maximum;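 note: activators raise reporter mRNA above DMSO so AC50 marks induction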); details: HepG2 Attagene TRANS-FACTORIAL CAR reporter
Summary of the method: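 HepG2 cells transiently transfected with multiplexed GAL4-UAS reporter units expressing chimeric NR-Gal4 proteins; compound exposure 24 h. Reporter mRNA measured by RT-PCR, 6-FAM labelling, HpaI digestion and capillary electrophoresis; gain-of-signal fitted against DMSO baseline.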

[17] = ATG_GAL4_TRANS: Attagene TRANS-FACTORIAL HepG2 Assay for GAL4 (Internal Marker) (AID 2282976; active = hit-call score of the fitted dose curve at least 0.9, where 1 is the maximum); details: HepG2 Attagene TRANS GAL4 internal marker reporter
Summary of the method: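 Background-control readout: GAL4-UAS reporter transcript in transiently transfected HepG2 cells after 24 h compound exposure. Measured by RT-PCR, 6-FAM primer extension, HpaI digest and capillary electrophoresis; gain-of-signal fit versus DMSO.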

[18] = ATG_M_19_TRANS: Attagene TRANS-FACTORIAL HepG2 Assay for M19 Transcription Factor (Internal Marker) (AID 2282974; active = hit-call score of the fitted dose curve at least 0.9, where 1 is the maximum); details: HepG2 Attagene TRANS-FACTORIAL M19 internal marker reporter
Summary of the method: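 Reporter mRNA induction was measured in transfected HepG2 cells 24 h after dosing. Endpoint fitted upward relative to DMSO and serves as a background control within the multiplexed TRANS panel.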

[19] = ATG_PPRE_CIS: Attagene CIS-FACTORIAL HepG2 Assay for human Peroxisome Proliferator-activated Response Element (PPRE) (AID 2282958); details: HepG2 PPRE cis-element reporter, Attagene transcription factor profiling; actives raise or lower the signal
Summary of the method: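 In this cell-based multiplex, a PPRE cis element drives a reporter sequence in transiently transfected HepG2 cells. Following 24 h treatment, labeled cDNA amplicons are sized and quantified by capillary electrophoresis, with DMSO defining baseline.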

Measured: AC50

Chain of Signal transducer and activator of transcription 3 (Homo sapiens) (P40763 whole entry, looked up): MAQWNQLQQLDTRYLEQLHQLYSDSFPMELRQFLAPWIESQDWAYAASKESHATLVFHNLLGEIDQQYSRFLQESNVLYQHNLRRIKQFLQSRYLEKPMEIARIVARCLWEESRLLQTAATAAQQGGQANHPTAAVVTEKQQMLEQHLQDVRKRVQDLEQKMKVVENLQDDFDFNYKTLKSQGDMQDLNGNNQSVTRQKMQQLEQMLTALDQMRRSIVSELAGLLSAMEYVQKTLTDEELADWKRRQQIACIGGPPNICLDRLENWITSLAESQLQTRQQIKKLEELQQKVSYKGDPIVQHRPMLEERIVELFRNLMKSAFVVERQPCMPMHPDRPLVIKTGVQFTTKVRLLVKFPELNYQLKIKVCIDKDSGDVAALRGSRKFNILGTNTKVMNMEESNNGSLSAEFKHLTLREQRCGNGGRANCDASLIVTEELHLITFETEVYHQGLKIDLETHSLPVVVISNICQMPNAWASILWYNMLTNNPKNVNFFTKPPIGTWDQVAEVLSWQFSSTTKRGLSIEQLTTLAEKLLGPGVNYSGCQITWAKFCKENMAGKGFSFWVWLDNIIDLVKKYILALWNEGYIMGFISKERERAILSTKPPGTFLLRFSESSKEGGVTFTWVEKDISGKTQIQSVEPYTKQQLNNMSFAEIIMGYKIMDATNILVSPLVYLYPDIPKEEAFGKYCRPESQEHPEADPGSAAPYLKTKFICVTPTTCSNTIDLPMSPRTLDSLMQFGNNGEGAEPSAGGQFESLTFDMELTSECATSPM
Chain of Paired box protein Pax-6 (Homo sapiens) (P26367 whole entry, looked up): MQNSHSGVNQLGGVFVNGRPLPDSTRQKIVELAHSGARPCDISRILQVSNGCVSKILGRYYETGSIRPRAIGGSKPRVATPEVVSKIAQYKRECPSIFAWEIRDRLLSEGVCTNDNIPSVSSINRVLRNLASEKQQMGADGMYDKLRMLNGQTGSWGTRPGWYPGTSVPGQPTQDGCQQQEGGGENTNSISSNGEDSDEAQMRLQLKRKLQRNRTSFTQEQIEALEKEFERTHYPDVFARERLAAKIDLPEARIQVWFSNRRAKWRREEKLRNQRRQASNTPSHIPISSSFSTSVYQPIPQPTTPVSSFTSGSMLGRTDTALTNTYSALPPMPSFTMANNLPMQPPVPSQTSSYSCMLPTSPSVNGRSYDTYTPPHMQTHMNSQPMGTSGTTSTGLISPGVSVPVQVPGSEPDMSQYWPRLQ
Chain of Transcription factor Sp1 (Homo sapiens) (P08047 whole entry, looked up): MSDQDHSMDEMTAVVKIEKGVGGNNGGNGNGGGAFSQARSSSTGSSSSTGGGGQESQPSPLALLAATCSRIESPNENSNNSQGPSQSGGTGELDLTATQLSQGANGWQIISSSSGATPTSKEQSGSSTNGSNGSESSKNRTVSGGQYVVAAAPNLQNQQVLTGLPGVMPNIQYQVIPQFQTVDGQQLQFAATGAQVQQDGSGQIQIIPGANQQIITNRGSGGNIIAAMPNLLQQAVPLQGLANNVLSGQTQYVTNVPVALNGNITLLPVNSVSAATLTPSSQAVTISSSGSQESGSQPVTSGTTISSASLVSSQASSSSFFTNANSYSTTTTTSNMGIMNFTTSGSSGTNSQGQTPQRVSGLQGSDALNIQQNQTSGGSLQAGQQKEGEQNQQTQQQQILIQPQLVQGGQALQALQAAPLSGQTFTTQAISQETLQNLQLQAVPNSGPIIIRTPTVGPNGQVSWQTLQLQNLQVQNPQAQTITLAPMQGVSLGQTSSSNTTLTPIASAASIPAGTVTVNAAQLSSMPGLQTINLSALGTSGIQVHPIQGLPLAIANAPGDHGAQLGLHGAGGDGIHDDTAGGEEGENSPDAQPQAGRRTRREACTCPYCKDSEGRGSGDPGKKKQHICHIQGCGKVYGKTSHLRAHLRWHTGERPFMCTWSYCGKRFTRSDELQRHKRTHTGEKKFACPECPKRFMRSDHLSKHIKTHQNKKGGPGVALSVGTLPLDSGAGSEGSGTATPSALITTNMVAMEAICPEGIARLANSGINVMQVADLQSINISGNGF
Chain of Estrogen receptor (Homo sapiens) (P03372 whole entry, looked up, the tested form may be a part): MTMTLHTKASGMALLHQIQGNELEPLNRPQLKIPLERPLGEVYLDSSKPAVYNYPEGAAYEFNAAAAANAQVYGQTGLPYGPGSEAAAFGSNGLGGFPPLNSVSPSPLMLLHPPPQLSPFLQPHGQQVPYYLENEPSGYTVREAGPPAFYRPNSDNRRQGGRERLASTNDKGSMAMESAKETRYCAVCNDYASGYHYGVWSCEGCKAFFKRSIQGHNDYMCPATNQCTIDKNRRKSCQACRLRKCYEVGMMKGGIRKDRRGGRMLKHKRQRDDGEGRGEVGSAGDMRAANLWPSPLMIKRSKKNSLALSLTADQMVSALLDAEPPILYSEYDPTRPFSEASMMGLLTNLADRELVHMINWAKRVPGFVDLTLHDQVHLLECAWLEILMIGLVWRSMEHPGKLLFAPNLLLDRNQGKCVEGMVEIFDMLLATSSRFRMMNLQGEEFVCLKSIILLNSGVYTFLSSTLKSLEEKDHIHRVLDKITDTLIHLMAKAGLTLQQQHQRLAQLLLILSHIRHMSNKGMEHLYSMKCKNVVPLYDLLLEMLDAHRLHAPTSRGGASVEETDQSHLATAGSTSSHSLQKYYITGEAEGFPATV
Chain of Nuclear receptor subfamily 1 group I member 3 (Homo sapiens) (Q14994 whole entry, looked up, the tested form may be a part): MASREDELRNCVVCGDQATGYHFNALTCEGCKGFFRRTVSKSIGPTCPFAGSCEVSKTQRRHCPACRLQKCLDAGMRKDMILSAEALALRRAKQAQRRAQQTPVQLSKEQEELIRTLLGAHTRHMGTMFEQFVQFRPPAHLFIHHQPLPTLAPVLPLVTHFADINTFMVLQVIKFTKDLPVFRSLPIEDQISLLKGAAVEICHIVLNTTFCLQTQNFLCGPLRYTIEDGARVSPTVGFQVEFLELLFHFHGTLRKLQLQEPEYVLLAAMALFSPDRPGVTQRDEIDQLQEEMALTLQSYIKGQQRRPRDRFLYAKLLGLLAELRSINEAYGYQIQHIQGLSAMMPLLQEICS
Chain of X-box-binding protein 1 (Homo sapiens) (P17861 whole entry, looked up): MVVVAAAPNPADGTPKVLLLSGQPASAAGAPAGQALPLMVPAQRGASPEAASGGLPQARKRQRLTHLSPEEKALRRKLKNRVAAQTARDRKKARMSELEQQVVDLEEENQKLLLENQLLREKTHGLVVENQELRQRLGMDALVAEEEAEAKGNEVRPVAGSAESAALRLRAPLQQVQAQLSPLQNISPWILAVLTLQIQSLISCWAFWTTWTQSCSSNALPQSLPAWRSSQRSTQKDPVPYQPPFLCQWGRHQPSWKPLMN

CC(C)COC(=O)c1ccccc1
not listed: [14] | [15] | [16] | [17] | [18] | [19]
inactive: all other assays above

NC(=O)NC(N)=O
not listed: [6] | [11] | [18] | [19]
inactive: all other assays above

c1ccc(OCCOc2ccccc2)cc1
not listed: [6] | [9] | [17] | [19]
inactive: all other assays above

C=C(C)C(=O)OCCOCCOC(=O)C(=C)C
not listed: [4] | [12] | [16] | [19]
inactive: all other assays above

OC[C@H]1O[C@@H](O[C@H]2[C@H](O)[C@@H](O)[C@H](O)O[C@@H]2CO)[C@H](O)[C@@H](O)[C@H]1O
not listed: [4] | [11] | [12] | [19]
inactive: all other assays above

CCNC(=S)NCC
not listed: [9] | [12] | [13] | [17] | [18] | [19]
inactive: all other assays above

CCCCN(CCO)CCO
not listed: [12] | [14] | [16] | [17] | [18] | [19]
inactive: all other assays above

CC(C)OB(OC(C)C)OC(C)C
not listed: [9] | [12] | [19]
inactive: all other assays above

CCCCCc1cccc(=O)o1
active: [3] 25.1 µM
not listed: [2] | [16] | [17]
inactive: all other assays above
